TEAD-YAP inh = TEAD-YAP interaction inhibition; HEK-TIYL cells, TEAD-Gal4/YAP UAS-luciferase luminescence; inhibition, % at 9.12 µM; 640,000 tested, 1.4% active; in the data active = inhibition above about 32%;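 also: 0% = median of test compound wells and 100% = reference inhibitor wells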
FBW7 act = human FBW7 E3 ligase activation, primary screen. Q969H0. AlphaScreen FBW7–phospho-cyclin E peptide binding, activator screen. normalized activity (activation), % at 26.1 µM. 650,000 tested, 0.13% active; in the data active = normalized activity above about 1.9%;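 also: purified mutant Fbw7 with reduced substrate affinity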
GPR151 ag = activates the human receptor GPR151. PathHunter beta-arrestin GPR151 cells, luminescence. activation, % at 11.2 µM. Q8TDV0. 650,000 tested, 1% active; in the data active = activation above about 4.9%;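 also: 0% = median of compound wells and 100% = cells with positive control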
MITF inh = blocks human microphthalmia-associated transcription factor. 650,000 tested, 0.91% active. AlphaScreen MITF homodimerization, bead proximity signal. AID 1259374. O75030. inhibition, % at 2.6 µM; in the data active = inhibition above about 50%;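 also: 0% = vehicle wells with protein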
Target sequence (O75030 whole entry, looked up): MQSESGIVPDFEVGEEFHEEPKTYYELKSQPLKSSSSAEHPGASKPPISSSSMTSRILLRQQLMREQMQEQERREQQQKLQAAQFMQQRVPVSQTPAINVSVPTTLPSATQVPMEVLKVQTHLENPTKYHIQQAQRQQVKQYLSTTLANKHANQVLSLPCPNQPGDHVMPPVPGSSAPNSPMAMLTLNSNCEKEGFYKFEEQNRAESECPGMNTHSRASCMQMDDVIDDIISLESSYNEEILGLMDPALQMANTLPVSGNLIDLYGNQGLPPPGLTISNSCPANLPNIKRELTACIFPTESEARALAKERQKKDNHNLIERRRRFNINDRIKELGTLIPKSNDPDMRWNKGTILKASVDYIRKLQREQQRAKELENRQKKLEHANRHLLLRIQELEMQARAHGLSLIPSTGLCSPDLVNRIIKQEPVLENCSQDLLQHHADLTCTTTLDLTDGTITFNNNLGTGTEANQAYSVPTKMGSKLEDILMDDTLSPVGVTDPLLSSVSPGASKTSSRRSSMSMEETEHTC
Starred values were filed as active, the others as inactive. The list is not random: actives were taken first. Their share in the collection is about 3.5%.

SMILES | TEAD-YAP inh | FBW7 act | GPR151 ag | MITF inh
Cc1ccc(-n2c(C)nc3ccc(NS(=O)(=O)c4ccccc4F)cc3c2=O)cc1 | 4 | 0 | 1 | 6
COC(=O)c1ccc(-n2c(/C=C\c3ccccc3F)nc3ccccc3c2=O)cc1 | 4 | 0 | 0 | -7
Cc1cccc(C)c1NC(=O)C1c2cccc[n+]2CC(=O)N1CCO (configuration not stated) | -1 | 0 | 1 | -11
O=C(O)C1CC(=O)N(CCN2CC(C(=O)O)CC2=O)C1 (configuration not stated) | 3 | 0 | 0 | 12
COC(=O)c1ccc2c(=O)n(CCc3ccc(S(N)(=O)=O)cc3)c(SCC(=O)c3ccccc3)nc2c1 | -5 | 0 | -1 | -7
CCOc1ccc(N(C(C)=O)C2=C(N3CCN(C)CC3)C(=O)c3ccccc3C2=O)cc1 | 90* | 0 | -4 | 9
COc1ccccc1N1CCN(C(=O)c2sc3ncnc(N4CCN(c5ccccn5)CC4)c3c2C)CC1 | 35* | 0 | -1 | -5
O=C(O)c1cc(O)c2c(c1)[C@@H]([C@H]1c3cc(C(=O)O)cc(O)c3C(=O)c3c(O[C@H]4O[C@H](CO)[C@@H](O)[C@H](O)[C@H]4O)cccc31)c1cccc(O[C@H]3O[C@H](CO)[C@@H](O)[C@H](O)[C@H]3O)c1C2=O | 5 | -1 | -1 | 121*
COc1ccc(C2CC(=O)C3=C(C2)NC(C)=C(C(=O)OC(C)C)C3c2cccc(Br)c2)cc1OC (configuration not stated) | 31 | 0 | 2 | -3
CCOC(=O)C1CCN(C(=O)c2cn(C)c(=O)c3c2c2ccccc2n3C)CC1 | 12 | 0 | 0 | -23
COc1ccc(-c2cc(C(=O)O)c3ccccc3n2)cc1 | -7 | 0 | 1 | 21
CCN(CC)S(=O)(=O)c1ccc(NC)c(N)c1 | -16 | 0 | 1 | 2
Cc1cc(C(=O)CSc2nc3ccccc3[nH]2)c(C)n1C1CC1 | -71 | 0 | -1 | 7
COc1ccccc1C1CC(=O)Nc2cc3c(cc21)OCO3 (configuration not stated) | 53* | 0 | -1 | 11
c1ccc(CN2CCC(Nc3nc(-c4cccs4)nc4c3ncn4-c3ccccc3)CC2)cc1 | 14 | 0 | 1 | 10
CCC(C)NC(=O)Cn1c(=O)n(-c2cc(OC)c(OC)c(OC)c2)c(=O)c2ccccc21 (configuration not stated) | -2 | 0 | 0 | -13
CCOC(=O)c1[nH]c2ccccc2c1NC=O | 10 | 1.9* | -1 | -4
COc1ccc(-c2cncc3ccc(C(=O)NCc4ccncc4)nc23)cc1 | 77* | -1 | -2 | 14
O=[N+]([O-])c1cc(Cl)c2oc(-c3ccc(O)cc3)nc2c1 | 55* | 0 | 0 | -5
COc1cccc(/C=N\Nc2ncccc2[N+](=O)[O-])c1O | 64* | -1 | -4 | 4
CSCCOC(=O)c1[nH]c2c(c1C)C(=O)CC(c1ccco1)C2 (configuration not stated) | 50* | 0 | 2 | 13
CCOc1ccc(Oc2ccccc2N)cc1 | -1 | 0 | 0 | 10
C=CCNc1nc(N)c(C(N)=NC#N)s1 | 74* | 0 | 2 | -1
Cc1ccccc1-n1nnnc1Sc1ccc([N+](=O)[O-])c2cnccc12 | 44* | 0 | 1 | -7
COc1cccc2cc(C(=O)Nc3ccc(CC(=O)O)cc3)c(=O)oc12 | 72* | 0 | -4 | -11
SMILES | TEAD-YAP inh | FBW7 act | GPR151 ag | MITF inh
Oc1c(CN2CCN(c3cccc(Cl)c3)CC2)cc(Cl)c2cccnc12 | 7 | -1 | 0 | 8
Cc1ccc(/C=C2\SC(=S)N(CCCC(=O)O)C2=O)cc1 | 92* | 0 | 1 | 4
NC(=O)c1c(NS(=O)(=O)c2ccc(F)cc2)sc2c1CCC2 | 1 | 0 | 0 | 25
C=CCc1cccc(Cl)c1OCCN1CCOCC1 | -2 | 0 | -1 | -22
Cc1cc(C)cc(Oc2nc3ccccn3c(=O)c2/C=C(\C#N)C(=O)N2CCOCC2)c1 | 37* | 0 | 1 | 13
CCCOC(=O)CSc1nc2c(c(=O)n(C)c(=O)n2C)n1CC | -1 | 0 | 1 | -10
Oc1c(C(O)(C(F)(F)F)C(F)(F)F)ccc2cccnc12 | 49* | 0 | -2 | 47
FC(F)(F)c1cccc(CNc2nc(Nc3nccc4ccccc34)nc3c2ncn3-c2ccsc2)c1 | 32* | 0 | 1 | -3
Cc1sc2ncnc(Sc3nnc4ccccn34)c2c1C | -6 | 0 | 3 | 10
Cc1ccccc1OCC(=O)NNC(=O)Nc1ccc(Cl)cc1 | 59* | 1 | 0 | -4
COc1cc2nc(Oc3ccccc3)nc(Nc3cc(OC)c(OC)c(OC)c3)c2cc1OC | 56* | 0 | 5 | 10
Oc1ccc(Br)cc1C1CC(c2ccc(Cl)cc2)=NC(c2ccc(F)cc2)N1 (configuration not stated) | 15 | 0 | 3 | -6
CCOC(=O)/C(C#N)=N/Nc1ccccc1C#N | -8 | 0 | -1 | 52*
NC1=NC(=O)/C(=C/c2cccc(OS(=O)(=O)c3cccc([N+](=O)[O-])c3)c2)S1 | 2 | 0 | 1 | -7

Compound activity as filed in PubChem.
